Consider eleven compounds from PubChem BioAssay.

The source made the active and inactive calls. Unless noted, how the calls were made is not given here.

A short description of assay [1]: resazurin metabolic signal in HepG2 cells – cell-based, resazurin fluorescence, 24 h, PK04 Diversity Set, profiling panel (AID 1172). Further: test concentration not given here. The note with it: HepG2 viability, higher = more signal.
Assay [2] can be described thus: budding yeast growth changes without added modifier – OD600, strain BY4716, 24 h, basal condition, primary screen (AID 1173). The note with it: S. cerevisiae BY4716 growth, OD600, 24 h; higher = more signal, called active from +8 up or from −8 down.
Assay [3] can be described thus: viability profiling in MM1S myeloma cells – cell-based, resazurin fluorescence, basal, 24 h, PK04 Diversity Set, profiling panel (AID 1174).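 Further: MM1S multiple myeloma cell line; test concentration not given here.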 The note with it: higher = more signal, called active from +8 up or from −8 down.
Assay [4] deals with Dihydroorotate dehydrogenase (quinone), mitochondrial (Plasmodium falciparum (isolate 3D7)) (UniProt Q08210). Kind of assay: inhibition of P. falciparum DHODH – biochemical, C-terminal His tag, absorbance 600 nm, primary screen (AID 1175).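 Further: recombinant parasite enzyme with a five histidine tag at its C terminus; test concentration not given here.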 The settings on record: PfDHODH enzyme, DCIP absorbance 600 nm; higher = more signal, called active from +8 up or from −8 down.
Assay [5] can be described thus: inhibition of PAO1 biofilm formation – strain PAO1, LB-PBS medium, absorbance 600 nm, primary screen (AID 1176). Further: test concentration not given here. The settings on record: P. aeruginosa PAO1 growth/biofilm, A600, 12 h; higher = more signal.
The nature of assay [6]: growth modulation of vineyard yeast isolate – strain RM11-1a, OD600, basal, 24 h, primary screen (AID 1177).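 Further: cultures grown under basal conditions with no added stressor; test concentration not given here.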 The settings on record: S. cerevisiae RM11-1a growth, OD600, 24 h; higher = more signal, called active from +8 up or from −8 down.
Assay [7] is described as follows: growth of efflux-deficient E. coli DRC39 – strain DRC39, OD650, 24 h, E. coli filamentation inducers, primary screen (AID 1178).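 Further: growth measured as culture turbidity by optical density at 650 nm; test concentration not given here.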 The note with it: E. coli DRC39 acrAB, higher = more signal, called active from +8 up or from −8 down.
A short description of assay [8]: growth of efflux-deficient E. coli DRC39 – strain DRC39, OD650, 48 h, E. coli filamentation inducers, primary screen (AID 1179).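 Further: screen aims at cell division blockers that make cells filament.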 The note with it: E. coli DRC39 delta-acrAB growth, higher = more signal, called active from +8 up or from −8 down.
Assay [9] can be described thus: viability profiling in RPMI8226 myeloma cells – cell-based, resazurin fluorescence, basal, 24 h, PK04 Diversity Set, profiling panel (AID 1180).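 Further: RPMI8826 multiple myeloma cell line at 5000 cells per well; test concentration not given here.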 The note with it: higher = more signal.
Assay [10] addresses E3 ubiquitin-protein ligase XIAP (Homo sapiens) (UniProt P98170). Kind of assay: small molecules binding XIAP protein – biophysical, small-molecule microarray, fluorescence 635 nm, primary screen (AID 1181).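 Further: score merges 667 nm emission and signal to noise over triplicate slides.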 The note with it: higher = more signal.

Dihydroorotate dehydrogenase (quinone), mitochondrial (Plasmodium falciparum (isolate 3D7)), sequence (Q08210 whole entry, looked up): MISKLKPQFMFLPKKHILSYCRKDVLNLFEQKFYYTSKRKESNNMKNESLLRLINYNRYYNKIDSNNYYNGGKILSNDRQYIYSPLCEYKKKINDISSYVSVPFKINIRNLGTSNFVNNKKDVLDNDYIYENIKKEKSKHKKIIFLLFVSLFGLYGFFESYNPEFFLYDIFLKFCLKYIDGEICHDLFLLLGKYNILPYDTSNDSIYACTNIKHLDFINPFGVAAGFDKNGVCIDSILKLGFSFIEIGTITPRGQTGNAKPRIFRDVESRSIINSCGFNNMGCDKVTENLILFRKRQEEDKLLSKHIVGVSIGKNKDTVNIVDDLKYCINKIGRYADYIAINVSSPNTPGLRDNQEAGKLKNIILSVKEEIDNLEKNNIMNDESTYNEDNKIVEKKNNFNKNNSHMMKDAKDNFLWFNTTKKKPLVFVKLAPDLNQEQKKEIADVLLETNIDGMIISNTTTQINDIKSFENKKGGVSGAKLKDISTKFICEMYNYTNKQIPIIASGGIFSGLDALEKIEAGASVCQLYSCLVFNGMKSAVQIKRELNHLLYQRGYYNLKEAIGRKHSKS
E3 ubiquitin-protein ligase XIAP (Homo sapiens), sequence (P98170 whole entry, looked up): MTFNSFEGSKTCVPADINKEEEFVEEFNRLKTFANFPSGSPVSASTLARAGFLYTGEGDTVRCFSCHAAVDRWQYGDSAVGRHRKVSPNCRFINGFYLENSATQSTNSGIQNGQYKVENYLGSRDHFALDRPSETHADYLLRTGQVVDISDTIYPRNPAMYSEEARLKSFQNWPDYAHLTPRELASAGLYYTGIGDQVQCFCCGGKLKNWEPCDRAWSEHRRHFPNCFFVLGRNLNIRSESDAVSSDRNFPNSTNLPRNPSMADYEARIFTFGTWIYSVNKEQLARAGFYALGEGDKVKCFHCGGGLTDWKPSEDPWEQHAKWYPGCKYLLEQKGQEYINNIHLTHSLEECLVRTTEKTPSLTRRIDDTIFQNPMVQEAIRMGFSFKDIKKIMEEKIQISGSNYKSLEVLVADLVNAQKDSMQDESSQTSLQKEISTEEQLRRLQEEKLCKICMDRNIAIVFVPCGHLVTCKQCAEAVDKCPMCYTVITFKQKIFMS

Regarding `CCN(CC)c1ccc(N2CC=CC34O[C@@H]5/C=C\CCC(C)OC(=O)C5[C@H]3C(=O)N(CCCO)[C@@H]4C2=O)cc1` (stereo not given in full), the z-score is -0.649 in assay [1]; 1.09 (inactive) in assay [2]; 0.267 (inactive) in assay [3]; -0.745 (inactive) in assay [5]; 1.21 (inactive) in assay [6]; 0.692 (inactive) in assay [7]. The z-score in [8] was 0.562 (inactive); in [9], 0.47. The composite z-score in assay [4] is 0.424 (inactive); in [10] it was -0.0243.

In the case of `COC(=O)[C@H](C)NC(=O)CCC1CC(OC(=O)NCc2ccc3c(c2)OCO3)CC2(CCCC(COC(=O)NCCOc3ccccc3)O2)O1` (stereo not given in full), the z-score is 0.658 in [1]; -0.565 (inactive) in assay [2]; -0.951 (inactive) in assay [3]; 0.875 (inactive) in assay [5]; -1.31 (inactive) in assay [6]; -0.388 (inactive) in assay [7]. Also, the z-score in assay [8] was -0.915 (inactive); in [9], 0.891. Further, the composite z-score in assay [4] was -1.61 (inactive); in [10], -0.105.

Consider `CCCC[C@H]1OB(O)C[C@H]2C1=C(C)C[C@H]1C(=O)N(C)C(=O)[C@H]12`, for which the z-score is -0.539 in assay [1]; -2.09 (inactive) in assay [2]; -0.596 (inactive) in assay [3]; 0.4 (inactive) in assay [5]; -0.776 (inactive) in assay [6]; 0.506 (inactive) in assay [7]. Besides, the z-score in [8] was 0.499 (inactive); in [9], -0.466. The composite z-score in assay [4] is -0.829 (inactive); in assay [10], -0.256.

As for `COCC(=C=CC[C@@H](O)c1ccccc1OCCO)CCO`, the z-score is 0.721 in assay [1]; -0.853 (inactive) in [2]; 0.599 (inactive) in assay [3]; 0.0356 (inactive) in [5]; 0.0502 (inactive) in [6]; 1.63 (inactive) in assay [7]. The values for the z-score in assay [8] and in assay [9] were 1.16 (inactive) and 1.42, respectively. Moreover, the composite z-score is -1.59 (inactive) in assay [4] and 0.326 in assay [10].

For the compound `Cc1cc2c(c(=O)o1)[C@H](O)[C@H]1O[C@H]1C2=O`, the z-score in assay [1] was 0.145; in assay [2], -2 (inactive); in assay [3] it was -1.19 (inactive); in assay [5], -0.282 (inactive); in assay [6], -0.627 (inactive); in [7], -0.973 (inactive). Besides, the z-score is -0.662 (inactive) in [8] and -0.764 in assay [9]. For the same compound, the figures for the composite z-score in assay [4] and in assay [10] were 0.44 (inactive) and -0.176, respectively.

In the case of `CN(C)CCCNC(=O)[C@@H]1c2ccccc2C(=O)N(Cc2ccccc2)[C@H]1c1ccc(CO)cc1`, the z-score was -0.309 in assay [1]; 0.0396 (inactive) in assay [2]; 0.499 (inactive) in assay [3]; -0.233 (inactive) in assay [5]; 0.075 (inactive) in [6]; -0.0194 (inactive) in [7]. The figures for the z-score in assay [8] and in assay [9] were -0.136 (inactive) and 0.791, respectively. In addition, the composite z-score is -0.303 (inactive) in [4] and -0.0926 in assay [10].

Consider `CCc1cc2c(nc1CC)CCN(CCC(C)=NOC[C@@H](O)COCc1ccco1)C2`, for which the z-score in assay [1] was -0.596; in [2], -1.12 (inactive); in [3], -0.24 (inactive); in assay [5] it was -0.0174 (inactive); in assay [6], -0.727 (inactive); in assay [7] it was 0.377 (inactive). The z-score in assay [8] was 0.389 (inactive); in assay [9], -0.0388. The composite z-score in assay [4] was -0.127 (inactive); in assay [10] it was 0.183.

In the case of `C/C=C\[C@@H](NCc1ccccc1Br)[C@@H](O)Cc1ccccc1`, the z-score in assay [1] is -0.391; in [2], -9.3 (active); in assay [3], -0.393 (inactive); in [5] it was -1.61 (inactive); in [6], -0.572 (inactive); in assay [7], -0.179 (inactive). The figures for the z-score in assay [8] and in assay [9] were -1.18 (inactive) and -0.645, respectively. Further, the composite z-score is -2.11 (inactive) in assay [4] and 0.0785 in assay [10].

Turning to `C[C@H](c1ccccc1)N1C(=O)[C@H]2[C@@H]3C(=CC[C@H]2C1=O)C(=O)[C@H]1O[C@H]1[C@H]3O`, the z-score is -2.54 in assay [1]; -3.82 (inactive) in [2]; -8.01 (active) in assay [3]; -0.993 (inactive) in [5]; -0.141 (inactive) in assay [6]; 0.144 (inactive) in [7]. The values for the z-score in assay [8] and in assay [9] were 0.494 (inactive) and -5.33, respectively. Besides, the values for the composite z-score in assay [4] and in assay [10] were -1.74 (inactive) and 0.288, respectively.

`C=CCNC(=O)[C@H]1[C@@H]2C(=O)O[C@@H](c3ccccc3)[C@@H](c3ccccc3)N2[C@@H](c2ccc(O)cc2)[C@]12C(=O)N(C(=O)OCCOC)c1ccc(C#CC3=CCCCC3)cc12`: the z-score is 0.467 in assay [1]; 0.107 (inactive) in [2]; -0.61 (inactive) in [3]; 0.858 (inactive) in assay [5]; 1.01 (inactive) in assay [6]; -0.925 (inactive) in assay [7]. Also, the z-score in assay [8] is -0.723 (inactive); in assay [9], -0.205. Besides, the figures for the composite z-score in assay [4] and in [10] were -0.629 (inactive) and 0.22, respectively.

In the case of `CO[C@@H]1COC(=O)CCC[C@@H](C)[C@H](OC)COC(=O)CCC[C@H]1C`, the z-score is 0.733 in [1]; 1.47 (inactive) in [2]; 0.367 (inactive) in assay [3]; -0.667 (inactive) in assay [5]; 1.6 (inactive) in assay [6]; 0.265 (inactive) in assay [7]. The z-score in assay [8] is -0.65 (inactive); in [9], 0.276. The composite z-score is -0.0732 (inactive) in [4] and -0.256 in assay [10].
